PI5P4Ka inh – blocks human PI5P4K alpha kinase activity; P48426; PI5P4Kalpha enzyme, ADP-Glo luminescence, 60 min; stronger effect = lower value; max response, %; actives 1.2% (n = 330,000); active = max response of -50% or lower; inconclusive = between -30% and -50%; inactive = -30% or higher; also: value at the top dose of about 77 µM; % is scaled to controls: 0 for no effect and ±100 for the full control effect
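Single end-point luminescence (ADP-Glo) quantified ADP from PI5P4Kalpha turnover; ATP 5 microM final, 1 h at RT, 0.1% CHAPS and 0.28 mM EGTA in HEPES pH 7.4.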
POLI inh – inhibitors of human DNA polymerase iota | Q9UNA4 | Pol iota fluorescent replication assay, 10 min | Potency, µM (titrated, usually from 115 µM), without a hit: at the top dose activity, negative = inhibition, actives largely listed as inhibitors | actives 1% (n = 390,000) | AID 588590; also: potency is read from the fitted curve at half-maximal effect
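Fluorescent replication assay read twice, at 0 min and 10 min after adding 50 nM (final) substrate. Enzyme (10 nM) and compounds were first incubated 15 min at room temperature; enzyme-free buffer wells were negative controls.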
WRN inhibitor – WRN helicase (human) inhibition; Q14191; WRN helicase unwinding, fluorescent forked duplex, kinetic; Potency, µM (highest dose often 114 µM), for the others: top-dose activity change, negative = inhibition, most hits filed as inhibitors; actives 0.46% (n = 360,000); also: potency is read from the fitted curve at half-maximal effect; % is scaled to controls: 0 for no effect and ±100 for the full control effect; nearly all actives have a fitted effect of over 55% in size
Target sequence (Q14191 whole entry, looked up): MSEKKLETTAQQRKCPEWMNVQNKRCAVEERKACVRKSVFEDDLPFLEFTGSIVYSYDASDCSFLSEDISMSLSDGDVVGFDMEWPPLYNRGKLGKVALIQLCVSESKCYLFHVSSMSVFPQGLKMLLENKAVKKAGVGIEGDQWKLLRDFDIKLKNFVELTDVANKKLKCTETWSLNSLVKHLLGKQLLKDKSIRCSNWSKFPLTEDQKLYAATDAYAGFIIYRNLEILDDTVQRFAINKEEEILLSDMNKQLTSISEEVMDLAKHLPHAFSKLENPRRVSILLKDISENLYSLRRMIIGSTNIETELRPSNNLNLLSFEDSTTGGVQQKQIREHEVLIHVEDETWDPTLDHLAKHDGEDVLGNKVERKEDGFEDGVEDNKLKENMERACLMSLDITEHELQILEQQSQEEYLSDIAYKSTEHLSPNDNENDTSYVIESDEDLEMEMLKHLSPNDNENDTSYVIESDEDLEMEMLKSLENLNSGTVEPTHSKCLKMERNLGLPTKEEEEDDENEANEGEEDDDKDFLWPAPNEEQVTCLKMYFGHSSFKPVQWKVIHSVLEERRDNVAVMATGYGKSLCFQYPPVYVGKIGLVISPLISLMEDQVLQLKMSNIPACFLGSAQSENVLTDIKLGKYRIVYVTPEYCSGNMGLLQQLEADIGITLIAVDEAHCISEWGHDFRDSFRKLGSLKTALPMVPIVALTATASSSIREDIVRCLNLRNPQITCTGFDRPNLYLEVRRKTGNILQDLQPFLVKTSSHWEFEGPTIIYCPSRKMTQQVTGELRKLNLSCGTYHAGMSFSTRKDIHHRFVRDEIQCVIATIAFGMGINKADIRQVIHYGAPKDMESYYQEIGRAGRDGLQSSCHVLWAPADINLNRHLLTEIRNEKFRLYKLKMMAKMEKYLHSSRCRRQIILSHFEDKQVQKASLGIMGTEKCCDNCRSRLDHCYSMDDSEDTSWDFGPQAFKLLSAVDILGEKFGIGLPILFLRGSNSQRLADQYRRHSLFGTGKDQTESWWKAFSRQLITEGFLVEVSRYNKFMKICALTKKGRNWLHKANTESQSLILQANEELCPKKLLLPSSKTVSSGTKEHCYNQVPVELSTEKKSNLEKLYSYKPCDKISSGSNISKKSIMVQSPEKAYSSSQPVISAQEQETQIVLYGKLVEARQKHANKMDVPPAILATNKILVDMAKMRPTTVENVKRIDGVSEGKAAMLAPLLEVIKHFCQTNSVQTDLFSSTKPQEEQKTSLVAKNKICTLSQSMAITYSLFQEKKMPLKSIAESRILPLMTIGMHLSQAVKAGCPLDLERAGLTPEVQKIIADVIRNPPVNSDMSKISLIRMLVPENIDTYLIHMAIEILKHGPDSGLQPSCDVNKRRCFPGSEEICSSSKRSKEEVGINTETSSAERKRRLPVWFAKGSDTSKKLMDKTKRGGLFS
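Enzyme (20 nM final) and test compound sit together 15 min at room temperature before substrate addition. Substrate is a single-forked duplex oligonucleotide (100 nM) labelled with fluorophore and quencher, with 2 mM ATP; helicase unwinding raises red fluorescence, read kinetically.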
POLB inh – DNA polymerase beta (human) inhibition; P06746; Pol beta primer extension/strand displacement, fluorescence kinetic; Potency, µM (titrated, usually from 114 µM), inactives show top-dose activity change, negative = inhibition, most hits filed as inhibitors; actives 1.3% (n = 340,000); also: potency is read from the fitted curve at half-maximal effect; % is scaled to controls: 0 for no effect and ±100 for the full control effect
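Kinetic readout of DNA synthesis with strand displacement by Pol beta. Compound and 10 nM enzyme sit 15 min at room temperature; 50 nM substrate starts the reaction, read immediately and at 10 min.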
Pol eta inh-1 – inhibitors of human DNA polymerase eta; AID 588591; Potency, µM (titrated, usually from 114 µM), for inactives: top-dose activity change, negative = inhibition, most hits filed as inhibitors; recombinant Pol eta, fluorescent DNA replication assay; actives 1.2% (n = 390,000); also: potency is read from the fitted curve at half-maximal effect; % is scaled to controls: 0 for no effect and ±100 for the full control effect
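Pol eta (10 nM) was preincubated with compounds for 15 min at room temperature, after which fluorescent replication substrate (50 nM final) was added to start the reaction. Fluorescence was read kinetically at 0 and 10 min.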
Pol kappa inh-1 – inhibitors of human DNA polymerase kappa. actives 0.53% (n = 400,000). AID 588579. purified Pol kappa, fluorescent DNA synthesis assay, 10 min. Potency, µM (top dose mostly 107 µM), without a hit: top-dose activity, negative = inhibition, most hits filed as inhibitors. Q9UBT6; also: potency is read from the fitted curve at half-maximal effect; % is scaled to controls: 0 for no effect and ±100 for the full control effect
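Pol kappa 10 nM + cpd, 15 min RT; start w/ substrate 50 nM final; fluorescence kinetic read, 0 and 10 min. Neg ctrl: buffer, no enzyme.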
PGK validate – validation of Trypanosoma brucei phosphoglycerate kinase inhibitors | Potency, µM (doses to about 57.5 µM), without a hit: at the highest dose activity change, negative = inhibition, hits mostly inhibitors | TbPGK coupled GAPDH assay, Kinase-Glo luminescence | actives 79% (n = 500) | AID 686980 | shares compounds with Pol kappa inh-1; also: potency is read from the fitted curve at half-maximal effect; % is scaled to controls: 0 for no effect and ±100 for the full control effect; nearly all actives have a fitted effect of over 65% in size
Pol iota confirm – Confirm cherry-picked inhibitors of human polymerase iota | shares compounds with Pol kappa inh-1 | Pol iota primer extension, TAMRA/BHQ fluorescence | Potency, µM, actives largely listed as inhibitors | actives 77% (n = 1,500); also: potency is read from the fitted curve at half-maximal effect
Pol kappa inh-2 – Pol kappa (human) inhibition, cherry-pick confirmation; shares compounds with Pol eta inh-1; actives 76% (n = 920); purified Pol-kappa, fluorescent strand-displacement substrate; AID 720501; Potency, µM, actives largely listed as inhibitors; also: potency is read from the fitted curve at half-maximal effect
Pol eta inh-2 – Pol eta (human) inhibition, cherry-pick confirmation. shares compounds with Pol eta inh-1. Pol eta primer extension, TAMRA/BHQ fluorescence, 10 min. Potency, µM, usual class: inhibitors. actives 64% (n = 2,600); also: potency is read from the fitted curve at half-maximal effect
An asterisk follows results filed as active; ? = inconclusive; . = no result shown; [ ] = dose if it differs, or a comment. Sampled rows, rich in hits. Any-hit rate of the full collection: about 2.8%. Unless noted, calls follow the shape of the dose curve; as a rule, active = well fitted curve in the direction sought with a large enough effect; inconclusive = small, poorly fitted or top-dose-only effect, or another doubt; inactive = no such curve, though single readings can be large; an effect the other way counts as inactive or inconclusive.

SMILES	PI5P4Ka inh	POLI inh	WRN inhibitor	POLB inh	Pol eta inh-1	Pol kappa inh-1	Pol iota confirm	Pol eta inh-2	others
Cc1ccc(S(=O)(=O)NCC(=O)OCC(=O)c2ccc(Cl)s2)cc1	-29	?	-5%	.	5%	-26%	.	.
CCOc1ccc(CCN2C(=S)N([C@@H](Cc3ccc(O)cc3)CN3CCC[C@@H]3CN3C(=S)NC[C@@H]3CC(C)C)C[C@@H]2CC(C)C)cc1	0	.	-19%	.	.	.	.	.
O=C1NC(=Nc2ccc3ccccc3c2)S/C1=C/c1ccco1	-55*	?	-4%[11.6 µM]	8.9µM*	35µM*	?	38*	?	Pol kappa inh-2=27*
CC(C)(C)n1ncc2c(=O)n(Cc3ccc(OC(F)(F)F)cc3)cnc21	.	-8%	.	.	.	-8%	.	.
CCOc1cc(CNCc2ccccc2)ccc1OCc1ccc(Cl)cc1	-1	-17%	3%	4%	-25%	5%	.	.
O=C(O)c1cccc(NC(=S)N/N=C/c2ccccc2OCc2cccc(Br)c2)c1	?	?	?	-19%	20µM*	-11%	?	48*
O=C(Nc1cccnc1)c1ccc2ccccc2c1O	-4	102%	-10%	7%	-13%	0%	.	.
Cc1ccc(C(=O)CCC(=O)Nc2ccccc2F)cc1	0	14%	6%	46%	-16%	13%	.	.
CCOc1ccc(C=NNc2ccc(S(=O)(=O)Nc3ccccc3C(=O)O)cc2[N+](=O)[O-])cc1OC	-74*	?	?	.	?	?	.	.	PGK validate=8.2µM*
COc1ccccc1Nc1nc(-c2ccc(F)cc2)c2c(n1)-c1ccccc1OC2	.	14%	.	-26%	-15%	-3%	.	.
COc1ccccc1NC(=O)Cn1c(O)c(N=NC(=O)c2ccccc2O)c2ccccc21	-1	?	-10%[11.6 µM]	?	50µM*	?	?	.	Pol kappa inh-2=?
CCOc1ccc(NC(=O)Cn2nc(-c3ccncc3)ccc2=O)cc1	.	15%	.	2%	-15%	-14%[60.1 µM]	.	.
CCCN1CCN(C(=O)c2oc3ccccc3c2NC(=O)COc2ccc(OC)cc2)CC1	8	13%	3%	8%	-22%	-10%	.	.
Cc1cc(C=O)c(C)n1-c1cc(C(=O)O)cc(C(=O)O)c1	-13	25µM*	-26%	7.9µM*	4µM*	50µM*	17*	5.4*	PGK validate=?
C=C(C)C(=O)Nc1cccc(C2=NOC3(C2)C[C@@H](C(N)=O)N(C(=O)CCCCC)C3)c1 (stereo partly drawn)	?	8.9µM*	40µM*	2µM*	1.4µM*	7.9µM*	19*	3*	PGK validate=0.58µM*
O=c1c(O)c(-c2ccc(O[C@@H]3O[C@H](CO)[C@@H](O)[C@H](O)[C@H]3O)c(O)c2)oc2cc(O)cc(O)c12	.	.	.	.	.	-15%[60.1 µM]	.	.
O=c1cc(N2CCOCC2)oc2c1ccc1ccccc12	.	.	.	.	.	18%[60.1 µM]	.	.
Cc1ccc(NC(=O)Cn2c(=O)cnc3ccccc32)cc1S(=O)(=O)N1CCOCC1	-2	12%	-4%	.	-5%	11%	.	.
CC(C)(CS(=O)(=O)[O-])NC(=O)CC[N+](C)(C)CCO	?	1.4µM*	7.9µM*	2µM*	0.79µM*	22µM*	.	8.5*	PGK validate=3.3µM*
CCOC(=O)C1=C(C)N=c2s/c(=C/c3ccc(OCC(=O)O)cc3)c(=O)n2C1c1ccc(OC)cc1OC (stereo not drawn)	-10	?	-6%	-5%	28µM*	?	34*	67*	Pol kappa inh-2=30*
O=S(=O)(c1ccc(F)cc1F)N1CCN(c2nc(-c3cccs3)nc3ccccc23)CC1	.	-3%	.	.	.	-22%	.	.
Cc1ccc(C2C=C(c3ccccc3)Nc3nc(NS(=O)(=O)c4ccc(C)cc4)nn32)cc1 (stereo not drawn)	.	6%	.	2%	?	-7%[60.1 µM]	.	.	Pol kappa inh-2=?
O=C(O)c1ccc(Nc2nc(-c3cc4ccccc4oc3=O)cs2)cc1O	-79*	22µM*	?	100µM*	25µM*	56µM*	?	67*	Pol kappa inh-2=75*
Cc1cccc(N=C2NC(=O)/C(=C/c3cccnc3)S2)c1	0	?	?	7%	-17%	14%	.	.
O=C1c2ccccc2-c2onc3ccc(N4CCCC4)c1c23	-26	35µM*	22µM*	79µM*	?	-21%	60*	?	Pol kappa inh-2=?
SMILES	PI5P4Ka inh	POLI inh	WRN inhibitor	POLB inh	Pol eta inh-1	Pol kappa inh-1	Pol iota confirm	Pol eta inh-2	others
CC(=O)Nc1ccc(S(=O)(=O)Nc2nc3n(n2)C(c2ccccc2)C=C(c2ccc(Cl)cc2)N3)cc1 (stereo not drawn)	.	-15%	.	-1%	?	3%[60.1 µM]	.	?
CCCSc1nc(C)c(-c2csc(C(C#N)=C3CCCC3)n2)cc1C#N	.	?	?	-103%	45µM*	?	67*	34*
CCOc1ccc(OCC(=O)Nc2nccs2)cc1	?	-1%	-6%	0%	-14%	4%	.	.	PGK validate=13µM*
CC(=O)N/C(=C\c1ccccc1)C(=O)OCC(=O)Nc1ccc(C)c(S(=O)(=O)N(C)C)c1	1	35%	0%	.	-26%	-5%	.	.
Cc1ccc2c(Cl)c(C)c(N3CCOCC3)nc2n1	5	8%	6%	.	10%	-21%	.	.
CC(/C=C1\SC(=S)N(c2ccc(C(=O)O)cc2)C1=O)=C\c1ccccc1	-57*	20µM*	?	-24%	22µM*	-37%	38*	43*
Nc1c(/C=C2/C=CC(=O)C(O)=C2)c(=O)nc2sc(CC(=O)N3CCOCC3)nn12	?	8.9µM*	?	.	3.5µM*	?	17*	6*	PGK validate=9.2µM*
Cc1ccc(CN2C(=O)N/C(=C\c3cccn3-c3cccc(C(=O)O)c3)C2=O)cc1	?	14µM*	32µM*	8.9µM*	8.9µM*	50µM*	21*	27*
COc1ccc(N2CCN(CCCNC(=O)c3ccc4nc(Cc5ccccc5)oc4c3)CC2)cc1	.	-1%	.	-7%	-18%	-9%[60.1 µM]	.	.
O=C(O)c1cccc(N2C(=O)/C(=C/c3ccc(SCc4ccc(Cl)cc4)o3)SC2=S)c1	-73*	?	18µM*	3.2µM*	7.9µM*	79µM*	34*	19*	PGK validate=33µM*;Pol kappa inh-2=3.4*

Screens deposited in PubChem by National Center for Advancing Translational Sciences (NCATS).
